# Screening data (PubChem)
# Compounds with a hit are over-represented: about 2.2% of the library has one in this group of screens.
# Nrf2 ARE act: qHTS of Nrf2 Activators. 410,000 tested, 0.31% active. AREc32 ARE-luciferase reporter (MCF7-derived line), luminescence, 24 h. AID 624171, 2012. Potency, µM (highest dose often 46.1 µM), hits mostly activators; further: nearly all actives have a fitted effect of over 65% in size
#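 Reporter line AREc32 (ARE-Fluc), seeded overnight in OPTI-MEM with 5% FBS; compound pin-transferred, 24 hr at 37 deg C, 5% CO2; luminescent read-out.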
# A549 tox-1: Nrf2 qHTS screen for inhibitors: counterscreen for cytotoxicity; A549 ARE-Fluc cells, CellTiter-Fluor viability, 18-24 h; Potency, µM (series often up to 46 µM), usual class: inhibitors; 390,000 tested, 0.16% active; AID 504648, 2011
#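 A549 ARE-Fluc cells in 5% FBS OPTI-MEM, 5000 cells/well, rested 2 h then exposed to compounds in concentration-response for 18-24 h at 37 °C. Viability by CellTiter-Fluor fluorescence (Ex 405/Em 525) after 30 min; luciferase luminescence (BugLite, 15 min, RT) read afterwards.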
# Nrf2 inh: Nrf2 qHTS screen for inhibitors; A549 ARE-Fluc reporter, luciferase luminescence, 18-24 h; Potency, µM (top dose mostly 46 µM), hits mostly inhibitors; 360,000 tested, 2.1% active; further: nearly all actives have a fitted effect of over 60% in size
#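 Nrf2 function is reported as luminescence of an ARE-controlled luciferase in A549 cells. Compounds were tested at several concentrations, and a CellTiter-Fluor read on the same wells flagged cytotoxicity.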
# Pin1 inh: qHTS Assay to Find Inhibitors of Pin1; Pin1 FP peptide displacement, HiFluor488, 10 min; Potency, µM (titrated, usually from 115 µM), most hits filed as inhibitors; 390,000 tested, 0.009% active; AID 504891, 2011; active means well fitted inhibition curve with a large enough effect in the polarisation, with a control signal flat, not every such curve was filed as active; inconclusive means small, poorly fitted or top-dose-only effect, or effect the other way, or a change in a side signal; inactive means no such curve, though single readings can be large or run the other way; the % refers to the polarisation
# Target sequence (Q13526 whole entry, looked up): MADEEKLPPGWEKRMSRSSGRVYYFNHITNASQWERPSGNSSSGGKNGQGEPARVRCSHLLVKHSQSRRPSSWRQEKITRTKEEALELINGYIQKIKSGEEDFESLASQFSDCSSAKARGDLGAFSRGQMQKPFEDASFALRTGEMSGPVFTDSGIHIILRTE
# FLuc enzyme inh: Nrf2 qHTS screen for inhibitors: Purified Fluc Biochemical Counterscreen for Hit Validation | Potency, µM (titrated, usually from 57.5 µM), usual class: inhibitors | purified firefly luciferase, luminescence inhibition | shares compounds with Nrf2 inh | 1,400 tested, 4% active | AID 720522, 2013; further: nearly all actives have a fitted effect of over 65% in size
# Target sequence (P08659 whole entry, looked up): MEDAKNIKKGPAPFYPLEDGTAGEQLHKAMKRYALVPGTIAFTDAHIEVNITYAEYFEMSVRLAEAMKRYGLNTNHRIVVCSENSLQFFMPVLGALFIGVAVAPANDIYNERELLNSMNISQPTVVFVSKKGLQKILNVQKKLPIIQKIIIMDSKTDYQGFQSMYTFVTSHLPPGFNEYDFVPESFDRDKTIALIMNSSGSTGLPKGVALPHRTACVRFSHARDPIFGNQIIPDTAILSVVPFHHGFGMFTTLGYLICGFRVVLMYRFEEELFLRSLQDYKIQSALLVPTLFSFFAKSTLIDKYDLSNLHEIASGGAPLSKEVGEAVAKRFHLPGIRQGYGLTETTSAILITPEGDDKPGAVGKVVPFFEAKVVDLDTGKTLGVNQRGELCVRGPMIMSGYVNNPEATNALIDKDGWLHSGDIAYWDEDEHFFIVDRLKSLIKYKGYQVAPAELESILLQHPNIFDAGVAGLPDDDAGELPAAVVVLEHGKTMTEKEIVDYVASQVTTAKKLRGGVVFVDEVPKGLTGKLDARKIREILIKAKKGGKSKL
# A549 tox-2: Nrf2 qHTS screen for inhibitors: A549 ARE-Fluc Cytotoxicity Counterscreen for Hit Validation; shares compounds with Nrf2 inh; A549 ARE-Fluc cells, cytotoxicity counterscreen; Potency, µM (highest dose often 46.1 µM), usual class: inhibitors; 1,400 tested, 2% active;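 further: cells exposed to compounds for 18 to 24 hours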
# Nrf2 ARE inh: Nrf2 qHTS screen for inhibitors: Nrf2 A549 ARE-Fluc Confirmation Assay for Hit Validation. shares compounds with Nrf2 inh. A549 ARE-firefly luciferase reporter, luminescence. Potency, µM (doses to about 46.1 µM), actives largely listed as inhibitors. 1,400 tested, 74% active; further: nearly all actives have a fitted effect of over 65% in size
# Numbers stand for hits; 0 = inactive; ? = inconclusive; - = not tested or not shown; [ ] = dose if it differs, or a comment. Unless noted, the call rests on the fitted dose curve; in most records, active means well fitted curve in the direction sought with a large enough effect; inconclusive means small, poorly fitted or top-dose-only effect, or another doubt; inactive means no such curve, though single readings can be large; an effect the other way counts as inactive or inconclusive.
SMILES,Nrf2 ARE act,A549 tox-1,Nrf2 inh,Pin1 inh,FLuc enzyme inh,A549 tox-2,Nrf2 ARE inh
Cc1ccc(Cl)cc1N1CCN(C(=O)c2cc3c(=O)n(C)c4ccccc4c3n2C)CC1,0,0,4.1µM,0,0,0,6.5µM
O=C(c1cc(S(=O)(=O)N2CCN(c3ccccc3)CC2)ccc1Cl)N1CCCC(C(F)(F)F)C1 (stereo not drawn),0,0,4.6µM,0,0,0,5.2µM
CCCCCn1ccc(=N)cc1,0,?,0.92µM,0,0,0,1.64µM
CC1CCC(Nc2nc3c(-c4cccc(C(F)(F)F)c4)nnn3c3ccccc23)CC1 (stereo not drawn),0,0,0,0,-,-,-
CCOc1ccc(C(=O)Nc2ccc3nc(SCC(=O)N(C)c4ccccc4)sc3c2)cc1,0,0,5.8µM,0,?,0,8.2µM
O=C1COc2ccc(S(=O)(=O)CCC(=O)N3CCN(c4ccccc4)CC3)cc2N1,0,0,0,0,-,-,-
Cc1nc(SCc2nc3ccccc3[nH]2)c2oc3ccccc3c2n1,0,0,?,0,-,-,-
O=C(Nc1ccc(Oc2ccccc2)cc1)c1cnc2n(c1=O)CCS2,0,0,?,?,0,0,2.31µM
CCCCn1c(SCC(=O)Nc2nnc(C(C)C)s2)nc2c1c(=O)n(C)c(=O)n2C,0,?,7.31µM,0,0,0,16.4µM
COc1ccc(C2Nc3ccccc3C(=O)N2Cc2ccco2)cc1COc1c(C)cccc1C (stereo not drawn),-,?,?,0,-,-,-
Cc1ccc(S(=O)(=O)N(C)Cc2ccc(C(=O)N/N=C/c3ccc(OC(F)F)cc3)cc2)cc1,0,0,5.8µM,0,0,0,6.5µM
CCN(CC)S(=O)(=O)c1ccc(C)c(NC(=S)N2CCN(Cc3ccc4c(c3)OCO4)CC2)c1,0,0,6.5µM,0,0,0,10µM
Cc1cc(N2CCCC(C(=O)Nc3cccc(Cl)c3)C2)n2ncnc2n1 (stereo not drawn),0,0,0,0,-,-,-
COc1ccc(OCc2nc3ccccc3[nH]2)cc1,0,0,?,0,-,-,-
CC(CC(=O)N1CCN(c2cccc(Cl)c2)CC1)S(=O)(=O)c1ccc2c(c1)NC(=O)CO2 (stereo not drawn),0,?,6.51µM,0,0,0,23.1µM
FC(F)(F)c1cccc(Nc2nc3nonc3nc2Nc2ccc(Cl)cc2)c1,0,2.9µM,0.58µM,0,?,4.6µM,1µM
CCN1/C(=C/c2ccc3cc(C)cc(C)c3[n+]2CC)Sc2cc(C)ccc21,0,16.4µM,?,?,0,?,1.64µM
CCc1ccc(NCc2cc3ccc(OC)cc3n(CC(=O)Nc3ccc(C)c(Cl)c3)c2=O)cc1,0,0,0,0,-,-,-
O=C(CSC1=NCCS1)Nc1ccnc2ccccc12,0,0,5.2µM,0,0,0,7.3µM
CCCC1OC2CC3C4CCC5=CC(=O)C=CC5(C)C4C(O)CC3(C)C2(C(=O)O)O1 (stereo not drawn),0,0,0.46µM,0,0,0,1.3µM
CCN1CCS/C1=C\C=C\C1=[N+](CC)CCS1,0,?,1.64µM,0,0,?,6.51µM
CCOc1ccccc1CNC(=O)c1sc2ncccc2c1-n1cccc1,0,0,-,0,-,-,-
COc1ccc2[nH]c3c(c2c1)CCN1C(=O)C(CC(=O)NCc2cccc(C(F)(F)F)c2)C[C@H](C(=O)N2CCCCC2)[C@@]31CCc1ccccc1 (stereo partly drawn),0,0,6.5µM,?,0,0,21µM
O=S(=O)(c1c(F)cccc1F)N1CCN(S(=O)(=O)c2c(F)cccc2F)CC1,-,0,?,0,-,-,-
CCOCCn1ccc2c(OCC(=O)NCc3ccc(F)cc3)cccc2c1=O,0,0,-,0,-,-,-
SMILES,Nrf2 ARE act,A549 tox-1,Nrf2 inh,Pin1 inh,FLuc enzyme inh,A549 tox-2,Nrf2 ARE inh
Cc1cc(NC(=O)c2cccc(S(=O)(=O)N3CCCCCC3)c2)n(-c2ccccn2)n1,0,?,-,0,-,-,-
Fc1ccc(-c2noc3ncnc(NCCc4ccc(Cl)cc4)c23)cc1,0,0,?,0,-,-,-
Cc1nc2c(-c3ccccc3)c(C)[nH]n2c(=O)c1Cc1ccc(Br)cc1,0,?,8.2µM,0,0,?,3.26µM
N#Cc1c(Cl)cccc1Oc1ccc([S+](=O)([O-])N2CCN([S+](=O)([O-])c3c(F)cccc3F)CC2)cc1,-,0,0,0,-,-,-
COc1ccc(-c2cc(C(F)(F)F)nc(SCC(=O)Nc3cc(C)on3)n2)cc1,0,0,0,0,-,-,-
CC1CCN(C(=O)CSc2nc3c(cnn3-c3ccccc3)c(=O)[nH]2)CC1,0,0,5.8µM,0,0,0,0
COc1ccc(C(O)c2nc3ccccc3n2C)cc1OC (stereo not drawn),0,0[1.84 µM],3.66µM,0,0,0,?
COc1ccc2nc3oc(C(=O)N4CCN(c5cc(C)ccc5C)CC4)cc3cc2c1,0,0,?,0,-,-,-
O=C(C1CC1)N1CCc2cc(Br)cc(S(=O)(=O)Nc3ccc(C(F)(F)F)cc3)c21,0,0,0[9.27 µM],0,-,-,-
CCc1ccc(OCC(=O)N(Cc2ccc(OC)cc2)C2CCS(=O)(=O)C2)cc1 (stereo not drawn),0,0,-,0,-,-,-
CC(=O)c1cccc(NC(=O)c2cccc(S(=O)(=O)N(C)C)c2)c1,0,0,0,0,-,-,-
COc1ccc(-c2cc(C(=O)Oc3cccc(C)c3C)c3ccccc3n2)cc1,0,0,0,0,-,-,-
Cc1nc2ccc(S(=O)(=O)c3ccc4nc(C)[nH]c4c3)cc2[nH]1,0,0,-,0,-,-,-
CCOC(=O)c1sc2ccccc2c1OC(=O)c1ccccc1OC,0,0,4.61µM,?,0,0,?
CC(=NNC(=S)N1CC2CCC(CC2)C1)c1ccncn1,0,16µM,1.3µM,0,11µM,?,0.37µM
O=C(OCC#CCSc1nnc(-c2cccc3ccccc23)o1)c1ccncc1,-,0,0,0,-,-,-
COc1ccc(NC(=O)COC(=O)c2cc(OC)c(OC)cc2NC(=O)c2ccco2)cc1OC,0,-,5.8µM,0,0,0,0
CCC(=O)N1CCN(c2ccc(NC(=O)c3cc4ccccc4o3)cc2Cl)CC1,0,?,?,0,-,-,-
COc1cccc(NC(=O)c2sc3nc(C)c(C(=O)Nc4ccc(C)cc4C)c(-c4ccc(C)o4)c3c2N)c1,0,0,0,?,-,-,-
CCCCCCCn1ccc(=N)cc1,0,0,2.91µM,0,0,0,6.51µM
CCOCCn1ccc2c(OCC(=O)Nc3ccc(C(N)=O)cc3)cccc2c1=O,0,0,-,0,-,-,-
Cc1cc(C(=O)CN2C(=O)c3ccccc3S2(=O)=O)c(C)n1C(C)C,0,0,2.9µM,0,6.7µM,0,8.2µM
CC1CCN2c3cc(Cl)ccc3CC3(C(=O)OC(C)(C)OC3=O)C2C1 (stereo not drawn),-,0,0,0,-,-,-
Cc1cc(Nc2ccccc2C(=O)O)n(-c2ccc([N+](=O)[O-])cc2)n1,0,?,6.5µM,0,0,0,?
COC(=O)c1cccnc1-n1c(=O)c2cccnc2n(CC(=O)Nc2ccccc2F)c1=O,0,?,0[9.27 µM],0,-,-,-
